SMILES strings stand for the structures. Calls of active or inactive are those of the source. Cut-off read from the data, not from the text of the source: active = inhibition above about 30%; inactive = the rest.

A word on the inhibition: it is the drop in the measured response relative to a control, in per cent.

The nature of this assay: growth suppression of yeast trafficking mutant, preliminary HTS, modulators of trafficking downstream of Golgi apparatus project, 1536-format plate, OD 615 nm (AID 637). The following applies: yeast transport mutant growth, absorbance 615 nm, 18 h; stronger effect = higher value.
For the compound `CCC(=O)Nc1c2c(nn1-c1ccccc1C)CSC2`, the inhibition was -3.65% (inactive).

In the case of `CCOC(=O)C1CCN(C(=O)COc2ccc(Cl)cc2Cl)CC1`, the inhibition is -6.35% (inactive). As for `CC1CC(=O)C2=C(C1)OC(N)=C(C#N)C2c1coc2ccccc2c1=O` (stereo not given), the inhibition was 2.26% (inactive). As for `CN(C1CCS(=O)(=O)C1)S(=O)C12CC3CC(CC(C3)C1)C2` (stereo not given), the inhibition is -5.08% (inactive). On to `S=c1[nH]nc(Cc2ccccc2)n1-c1ccccc1`, for which the inhibition was -6.33% (inactive). The figure for `Cc1cccc(Cc2nnc(NC(=O)c3cccc(S(=O)(=O)N4CCOCC4)c3)s2)c1` is -5.33% (inactive); for `COC(=O)[C@H](C)NC(=O)Nc1cc(OC)ccc1OC` it is -0.48% (inactive); for `COc1ccccc1NC(=O)C1=C(C)Nc2nnnn2C1c1ccccc1OC` (stereo not given) it is -1.5% (inactive). The same measure for `Cn1c(CNc2nc(-c3ccccc3)cs2)nnc1SCC(=O)N1CCc2ccccc21`: 7.14% (inactive). Turning to `CCOC(=O)N1CCN(C(=O)c2n[nH]c(=O)c3ccccc23)CC1`, the inhibition was 19% (inactive).

Regarding `O=C(CN1CCCN(S(=O)(=O)c2ccc(Br)cc2)CC1)Nc1ccc2cn[nH]c2c1`, the inhibition was 2.79% (inactive). The figure for `O=C(OCc1ccccc1F)c1ccc2c(c1)OCCO2` is -5.08% (inactive); for `CCN(CC)S(=O)(=O)c1ccc2c(c1)nc(SCC(=O)NC1CC1)n2-c1ccccc1OC` it is 3.65% (inactive); for `CCC(Sc1nc2sc(C(=O)OC)c(C)c2c(=O)n1N)C(=O)NCC1CCCO1` (stereo not given) it is -1.27% (inactive). Turning to `O=C(COc1ccccc1)Nc1ccc(-c2nnc(-c3ccco3)o2)cc1`, the inhibition is -1.15% (inactive). In the case of `O=C(CSc1nnnn1C1CCCC1)Nc1cccc(NC(=O)c2ccco2)c1`, the inhibition is -2.17% (inactive). On to `CCCCCc1c(O)nc(SCC(=O)NCC2CCCO2)[nH]c1=O` (stereo not given), for which the inhibition was -3.81% (inactive). Turning to `c1ccc(N=P(c2nc3ccccc3o2)(N2CCOCC2)N2CCOCC2)cc1`, the inhibition is 7.26% (inactive). In the case of `Cc1nn(S(=O)(=O)N2CCCCC2)c(C)c1Br`, the inhibition was -6.17% (inactive). The same measure for `Cc1cc2oc(=O)cc(C)c2c(=O)o1`: -3.83% (inactive); for `N#CCCn1ccc(NC(=O)c2ccc(Cl)cc2)n1`: -0.66% (inactive); for `S=c1[nH]nc(-c2ccco2)n1-c1cccc2ccccc12`: 14.6% (inactive). Consider `CCOC(=O)c1c(-c2ccc(C)o2)csc1NC(=O)COC(=O)c1cccs1`, for which the inhibition was -3.77% (inactive). As to `CCOc1cc2[nH]c(=O)n(CCCCC(=O)N3CCCCCC3)c(=O)c2cc1OCC`, the inhibition is -0.36% (inactive). Take `Clc1ccc(-n2ncc3c(NCCCn4ccnc4)ncnc32)cc1`: the inhibition was 3.39% (inactive). Take `COc1ccc(OC)c(C2C3=C(CCCC3=O)Nc3c2c(=O)n(C)c(=O)n3C)c1` (stereo not given): the inhibition is -0.33% (inactive). As for `COc1ccc(NC(=O)CN2CCN(CC(=O)Nc3cc(OC)cc(OC)c3)CC2)cc1`, the inhibition is 0.66% (inactive). With `Clc1cc2c(c(Cn3cnc4ccccc43)c1)OCOC2`, the inhibition was -5.57% (inactive).

For the compound `N#Cc1c2n(c(=S)n(-c3ccccn3)c1=O)CCCCC2`, the inhibition is -10.7% (inactive).

Turning to `N#Cc1c(NC(=O)c2ccc(Br)o2)n(-c2ccccc2)c2nc3ccccc3nc12`, the inhibition is 2.46% (inactive).

On to `COCCn1nnnc1C(c1ccc(OC)cc1)N1CCN(c2ccccc2F)CC1` (stereo not given), for which the inhibition was -2.06% (inactive). For the compound `COc1cc(-c2nnc(SCc3c(F)cccc3Cl)o2)cc(OC)c1OC`, the inhibition was -4.1% (inactive). For the compound `COC(=O)Cc1c(C)nc2nc(-c3ccco3)[nH]n2c1=O`, the inhibition was -3.65% (inactive).

Turning to `CCOC(=O)CSc1nc2cccnc2n1-c1ccc(F)cc1`, the inhibition is -8.1% (inactive). For the compound `COCCn1c(NCc2ccc(C)cc2)nc2c1c(=O)[nH]c(=O)n2C`, the inhibition is -1.29% (inactive). Regarding `Clc1ccc2nc(N3CCCCC3)[nH]c2c1`, the inhibition was 2.79% (inactive). Turning to `Cc1nnc(C)c2c(C)n(-c3ccc(Br)cc3)c(C)c12`, the inhibition was 1.61% (inactive). The figure for `O=C(NCC(F)(F)F)N1CCOCC1` is -6.19% (inactive); for `O=C(O)CC1SC(=Nc2cccc(C(F)(F)F)c2)NC1=O` (stereo not given) it is 1.29% (inactive). Take `COc1ccc2c(c1)OC(O)(C(F)F)CC2=O` (stereo not given): the inhibition was -2% (inactive).
